# From PubChem BioAssay
# Compounds with a hit are over-represented: about 9.2% of the library has one in this group of screens.
# SMN2 splice up = qHTS Assay for Enhancers of SMN2 Splice Variant Expression; HEK293 SMN2-luciferase splicing reporter, luminescence, 30-36 h; Potency, µM (highest dose often 46.1 µM), hits mostly activators; 210,000 compounds, 2.8% hits; note: nearly all actives have a fitted effect of over 55% in size
#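 HEK293 cells carry an SMN2 […]–luciferase reporter in which exon 7 inclusion puts luciferase in frame. Cells were plated 10-12 h before compound addition, then incubated 30-36 h at 37C. ONE-Glo luminescence was read; sodium butyrate at 4.5 mM final served as control.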
# NPC1 prom act = qHTS Assay for NPC1 Promoter Activators; 320,000 compounds, 2.4% hits; Huh7 NPC1 promoter luciferase reporter, 24 h; Potency, µM (doses to about 9.22 µM), usual class: activators; AID 485313, 2010; note: nearly all actives have a fitted effect of over 60% in size
#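 Luminescence read-out of NPC1 promoter-driven luciferase in stably transfected Huh7 cells; compounds delivered in DMSO and left 24 h at 37C, 5% CO2, qHTS titration format.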
# ELG1 genotoxic = qHTS screen for small molecules that induce genotoxicity in human embryonic kidney (HEK293T) cells expressing luciferase-tagged ELG1 | HEK293T ELG1-luciferase reporter, luminescence, 16 h | Potency, µM (highest dose often 46 µM), most hits filed as activators | 330,000 compounds, 1.3% hits; note: nearly all actives have a fitted effect of over 60% in size
#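 HEK293T cells expressing luciferase-tagged ELG1 were treated with compound or DMSO for 16 hr at 37°C. Luciferase activity was then read after 30 min with ONE-Glo at room temperature; rising signal flags genetic stress.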
# ELG1 DNA repair = qHTS screen for small molecules that inhibit ELG1-dependent DNA repair in human embryonic kidney (HEK293T) cells expressing luciferase-tagged ELG1 | AID 504467, 2011 | 330,000 compounds, 2.3% hits | HEK293T ELG1-luciferase reporter, luminescence, 16 h; DNA damage induced by 5-fluorouridine | Potency, µM (doses to about 46.1 µM), hits mostly inhibitors; note: nearly all actives have a fitted effect of over 55% in size
#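 Cells (2,000 per well) received 5-fluorouridine plus test compound or DMSO and were incubated 16 hr at 37 °C, 5% CO2. Luciferase activity was read by luminescence 30 min after ONE-Glo addition; signal suppression marked inhibition of damage-induced ELG1 function.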
# Rab9 prom act = qHTS Assay for Rab9 Promoter Activators | Huh7 Rab9 promoter-luciferase reporter, luminescence, 24 h | Potency, µM (top dose mostly 9.22 µM), usual class: activators | 320,000 compounds, 2.8% hits; note: nearly all actives have a fitted effect of over 60% in size
#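 Huh7 cells stably carrying Rab9 promoter–luciferase reporter, plated 1500 cells/well, compound added after 2 h and incubated 24 h at 37 °C; luciferase luminescence then read after 10 min with detection reagent.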
# FLuc modulator = qHTS profiling assay for firefly luciferase inhibitor/activator using purifed enzyme and Km concentrations of substrates (counterscreen for miR-21 project); Luciferin 4-monooxygenase (Photinus pyralis), P08659; purified FLuc, Km substrates, luminescence inhibition; 360,000 compounds, 6.9% hits; Potency, µM (doses to about 57.5 µM), usual class: inhibitors; note: nearly all actives have a fitted effect of over 55% in size
# Target sequence (P08659 whole entry, looked up): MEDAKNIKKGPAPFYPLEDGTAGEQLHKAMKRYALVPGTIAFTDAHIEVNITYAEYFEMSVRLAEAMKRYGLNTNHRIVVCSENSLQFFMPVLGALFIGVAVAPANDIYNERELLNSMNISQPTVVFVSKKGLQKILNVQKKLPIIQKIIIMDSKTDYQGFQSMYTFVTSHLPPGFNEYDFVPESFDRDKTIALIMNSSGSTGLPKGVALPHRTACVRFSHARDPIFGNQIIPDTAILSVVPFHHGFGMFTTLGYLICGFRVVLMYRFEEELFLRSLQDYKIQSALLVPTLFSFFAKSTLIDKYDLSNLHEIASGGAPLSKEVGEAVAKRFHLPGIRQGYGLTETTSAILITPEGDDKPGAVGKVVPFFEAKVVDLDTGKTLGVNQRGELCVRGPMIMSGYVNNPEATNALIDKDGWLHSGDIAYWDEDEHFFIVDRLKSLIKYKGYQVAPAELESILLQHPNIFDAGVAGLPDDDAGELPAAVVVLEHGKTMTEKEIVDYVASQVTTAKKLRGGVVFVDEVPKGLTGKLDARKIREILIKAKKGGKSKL
#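 Purified P. pyralis luciferase (10nM final) with 10uM D-luciferin and 10uM ATP (Km levels) in 50mM Tris acetate pH 7.5, 10mM Mg acetate, 0.01% Tween-20, 0.05% BSA; qHTS 6-point titration, ~60 µM downward; luminescence read.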
# Hits are given with their value; 0 = inactive; ? = inconclusive; - = not tested or not shown; [ ] = dose if it differs, or a comment. Calls come from the whole dose curve; as a rule, active = well fitted curve in the direction sought with a large enough effect; inconclusive = small, poorly fitted or top-dose-only effect, or another doubt; inactive = no such curve, though single readings can be large; an effect the other way counts as inactive or inconclusive.
SMILES,SMN2 splice up,NPC1 prom act,ELG1 genotoxic,ELG1 DNA repair,Rab9 prom act,FLuc modulator
CC(C)Cn1c(/C=C/c2ccc(F)cc2)nc2ccccc21,18µM,-,-,-,-,2.4µM
Cn1c(N=Nc2ccc(N3CCOCC3)cc2)[n+](C)c2ccccc21,0,0,0,0,0,7.6µM
CSc1ccc(CNc2ccc(Cl)cc2)cc1,0,0,0,?,?,15µM
CC(=O)c1ccc(-c2ccc(C(=O)Nc3nc(-c4ccccn4)cs3)o2)cc1,-,-,0,18.3µM,-,-
Cc1nn(-c2ccccn2)c2c1-c1nc(N)ncc1CC2,?,3.55µM,0,?,3.16µM,10.7µM
Cc1ccc(S(=O)(=O)C/N=C(/NC(=S)N(c2ccccc2)c2ccccc2)c2ccccc2)cc1,0,0,0,?,0,0
Cc1cn(C2OC(COC(=O)c3ccccc3)C(O)C2O)c(=O)[nH]c1=O (stereo unspecified),0,0,0,0,0,0
O=C(CSc1nc(-c2ccccc2)no1)N1CCCCC1,0,-,-,-,-,24µM
CC1CCCC(C)N1C(=O)/C=C/c1ccc(S(=O)(=O)N2CCOCC2)cc1 (stereo unspecified),-,0,0,13µM,0,0
Cc1nnc(N/N=C/c2cccc(OCc3ccc(Cl)c(Cl)c3)c2)n1N,0[1.84 µM],0,0,?,?,16.9µM
Cn1c(-c2cccc3ccccc23)n[nH]c1=S,0,0,0,0,0,0
COC1=C/C(=C/c2c(N)n3c(nc2=O)sc2cc(S(C)(=O)=O)ccc23)C=CC1=O,-,0,0,?,0,9.53µM
Cc1nnc(NC(=O)c2ccc3ccccc3n2)s1,-,?,?,?,3.5µM,24µM
C[N+](C)(C)CC(=O)N/N=C\c1c(O)ccc2ccccc12,0[9.22 µM],-,-,-,-,-
CCOc1cc(/C=N/Nc2nc(-c3cccs3)c(NC(C)=O)s2)ccc1O,-,0,0,?,0,27µM
CC(Sc1nc2ccccc2o1)C(=O)O (stereo unspecified),0,0,?,?,0,15µM
O=C(/C=C/c1ccccc1Cl)NC(=S)Nc1ccccc1C(=O)NC1CCCCC1,0,0,0,0,?,17µM
COc1ccc(-c2cc3nc(C)cc(NCCO)n3n2)cc1,0,0,0,?,?,11µM
O=C(CSc1ccc(-c2cccs2)nn1)N1CCCCCC1,?,0,0,?,0,?
Cc1cccc(Cc2nnc(CCC(=O)N(CC3CC3)CC3CCCO3)o2)c1 (stereo unspecified),-,?,?,?,?,21.3µM
Cc1ccc2nc(-c3ccc(NC(=O)C(F)(F)F)cc3)sc2c1,0,-,-,-,-,0.477µM
CC(C)=C1C2CCC1C(C(=O)Nc1cc(C)cc(C)c1)C2C(=O)O (stereo unspecified),0,0,0,0,0,0
Cc1c(CC(=O)NCC(=O)NCC(=O)O)c(=O)oc2c(C)c3oc4c(c3cc12)CCCC4,-,0,0,0,0,?
Cn1c(SCc2c(F)cccc2Cl)nnc1-c1cccs1,20µM,?,13µM,?,2.2µM,15µM
COc1ccc(Cc2noc(-c3ccc([N+](=O)[O-])cc3)n2)cc1OC,-,0,0,18.3µM,0,0
SMILES,SMN2 splice up,NPC1 prom act,ELG1 genotoxic,ELG1 DNA repair,Rab9 prom act,FLuc modulator
CCOc1ncccc1C(=O)OCc1ccc(C(=O)OC)cc1,14µM,0,?,?,0,?
COc1cccc(/C=N/n2c(N)nc3ccccc32)c1OC,?,?,0,?,?,12µM
O=C(CSc1nccn1Cc1ccccc1)Nc1ccc2c(c1)OCCO2,-,-,-,-,-,13.5µM
COc1ccc2oc(C(=O)N3CCN(S(=O)(=O)c4cccc([N+](=O)[O-])c4)CC3)c(C)c2c1,-,0,0,7.3µM,0,0
c1ccc(OCCCc2nc(-c3ccccn3)no2)cc1,?,?,18.4µM,?,0[1.84 µM],?
CCn1c(=O)cc(SCC(=O)N2CCN(c3ccccc3OC)CC2)c2ccccc21,-,0,0,0,0,0
C=CS(=O)(=O)c1ccc(Oc2ccc(S(=O)(=O)C=C)cc2)cc1,0,0,0,2.59µM,0,0
CCN(CC)c1cc(C)c2cc(NC(=O)/C=C/c3ccccc3OC(C)C)ccc2n1,0,-,-,-,-,0
O=C(CSc1nnc(-c2cccs2)o1)Oc1ccccc1Cl,-,-,-,-,-,0
C/C(=N\Nc1cccc([N+](=O)[O-])c1)c1cc(F)ccc1O,-,?,0,?,0,?
CCCCN1C(=O)/C(=C/C=C2\SCCN2C)SC1=S,15.8µM,?,0,?,3.16µM,13.5µM
Cc1sc2nc(CN3CCN(c4ccc(O)cc4)CC3)[nH]c(=O)c2c1C,-,?,0,21µM,0,0
COc1ccc(CC[N@+]2(C)COc3cc4oc(=O)cc(C)c4cc3C2)cc1OC,0[9.22 µM],-,-,-,-,-
COc1ccc(/C=N/Nc2nc(-c3ccc(C)cc3)c(NC(C)=O)s2)cc1,-,0,0,0,0,5.4µM
Cn1nnc(NC(=O)c2ccccc2F)n1,0,0,0,0,0,0
CCC(=O)N1c2ccccc2CC1C(=O)NCc1ccc(N(C)C)cc1 (stereo unspecified),-,-,-,-,-,0
CC(=O)c1ccc(OC(=O)COc2ccccc2Cl)cc1,-,0,0,0,0,?
CC(C)c1ccc(C(=O)Nc2cccnc2)cc1,-,1.6µM,5.2µM,?,?,3.4µM
O=C(c1cccc(N2C(=O)C3C4C=CC(C4)C3C2=O)c1)N1CCN(c2ccc(F)cc2)CC1 (stereo unspecified),-,0,0,?,0,0
CCn1c(C)nc2cc(C(=O)N=Nc3c(O)[nH]c4ccccc34)ccc21,0,?,?,?,?,6.01µM
O=C(O/N=C/C1=C(Cl)c2ccccc2CC1)c1ccc(F)cc1,0,0,0,0,0,6.75µM
COc1ccc(S(=O)(=O)N2CCCCC2)cc1NC(=O)CN(Cc1ccco1)Cc1ccco1,-,0,0,?,0,-
N#Cc1c(C(F)(F)F)cc(-c2cccs2)nc1SCC(=O)Nc1cccc(C(F)(F)F)c1,0,-,-,-,-,0
Clc1ccc(NCc2cccnc2)cc1,-,0,0,0,0,0
COc1ccc(CC(=O)OCC(=O)Nc2ccc(Cl)cc2C)cc1,-,-,0,0,-,-
Cc1ccc(OCc2nc(-c3ccccn3)no2)c(Br)c1,0,0.1µM,0.326µM,?,0.282µM,0.213µM
CCc1cccc(NC(=O)Cn2c(=O)n(-c3cccc(Cl)c3)c(=O)c3c2c2cc(C)ccc2n3C)c1,0,-,-,-,-,0
Cc1ccc(C)n1-c1cccc(S(=O)(=O)N2CCOCC2)c1,0,0,26µM,?,0,0
COc1cc(C(=O)Oc2ccccc2/C=N/NC(=O)c2ccc(C)cc2)cc(OC)c1OC,0,?,0,?,?,6µM
